Where “and” joins values, the source holds several entries; their conditions need not be identical. Equal values may be shown once. About 2,000 (36%) of roughly 5,500 compounds were called active. Not shown: some 18% with an inconclusive outcome. No stated cut-off is given here; in the data, active means normalized growth mostly below about 0.91 (no sharp cut-off); inconclusive means no clear call, values can overlap the other calls; inactive means mostly above about 0.92. This is one part of the list.
Test: chemical genetic growth profiling, strain panel (AID 1159580);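 further: tested at 20 µM; growth read once vehicle control cultures reached saturation at 30 °C; 1 = growth at the plate median or of vehicle wells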
Conditions: S. cerevisiae deletion strains, growth OD

Measured: normalized growth

CS(=O)(=O)CCCCN=C=S
0.969 (inactive) and 0.726 (active): locus YHR030C, strain SLT2, stronger effect = lower value
inactive: locus YBR171W, strain sec66, stronger effect = lower value 0.954 | locus YBR229C, strain ROT2, stronger effect = lower value 0.96 | locus YDL005C, strain med2, stronger effect = lower value 1.01 | locus YDL185W, strain tfp1, stronger effect = lower value 0.948 | locus YDR137W, strain rgp1, stronger effect = lower value 0.918 | locus YDR150W, strain NUM1, stronger effect = lower value 0.963 | locus YDR159W, strain sac3, stronger effect = lower value 0.898 | locus YEL061C, strain CIN8, stronger effect = lower value 0.978 | locus YER111C, strain swi4, stronger effect = lower value 0.988 | locus YER155C, strain BEM2, stronger effect = lower value 1.01 | locus YER167W, strain BCK2, stronger effect = lower value 0.973 | locus YGL167C, strain pmr1, stronger effect = lower value 0.964 | locus YIL073C, strain SPO22, stronger effect = lower value 0.772 | locus YJL115W, strain asf1, stronger effect = lower value 0.941 | locus YJL134W, strain LCB3, stronger effect = lower value 0.981 | locus YJL168C, strain set2, stronger effect = lower value 0.954 | locus YKL068W, stronger effect = lower value 1.01 | locus YKL085W, strain MDH1 (second series), stronger effect = lower value 1 | locus YKL085W, strain MDH1, stronger effect = lower value 1 | locus YLR039C, strain RIC1, stronger effect = lower value 0.758 | locus YLR102C, strain apc9, stronger effect = lower value 0.983 | locus YLR262C, strain YPT6, stronger effect = lower value 0.797 | locus YLR342W, strain FKS1 (second series), stronger effect = lower value 0.813 | locus YLR357W, strain rsc2, stronger effect = lower value 0.98 | locus YMR078C, strain ctf18, stronger effect = lower value 0.965 | locus YMR125W, strain sto1, stronger effect = lower value 0.947 | locus YMR307W, strain GAS1, stronger effect = lower value 0.734 | locus YOL012C, strain htz1 0.428 | locus YOR061W, strain CKA2, stronger effect = lower value 0.936 | locus YOR080W, strain dia2, stronger effect = lower value 0.966 | locus YPR119W, strain clb2, stronger effect = lower value 1 | locus YPR141C, strain kar3, stronger effect = lower value 0.981
active: locus YAL021C, strain ccr4, stronger effect = lower value 0.889 | locus YAL030W, strain snc1, stronger effect = lower value 0.734 | locus YBL061C, strain skt5, stronger effect = lower value 0.746 | locus YBR009C, strain hhf1, stronger effect = lower value 0.495 | locus YBR021W, strain FUR4, stronger effect = lower value 0.847 | locus YBR023C, strain chs3, stronger effect = lower value 0.769 | locus YBR231C, strain swc5, stronger effect = lower value 0.504 | locus YBR279W, strain paf1, stronger effect = lower value 0.708 | locus YCL011C, strain gbp2, stronger effect = lower value 0.551 | locus YCL016C, strain dcc1, stronger effect = lower value 0.751 | locus YCL029C, strain bik1, stronger effect = lower value 0.822 | locus YCL061C, strain MRC1, stronger effect = lower value 0.834 | locus YCL069W, strain vba3, stronger effect = lower value 0.663 | locus YCR088W, strain abp1, stronger effect = lower value 0.84 | locus YDL035C, strain GPR1, stronger effect = lower value 0.791 | locus YDL040C, strain nat1, stronger effect = lower value 0.896 | locus YDL074C, strain BRE1, stronger effect = lower value 0.683 | locus YDL101C, strain DUN1, stronger effect = lower value 0.853 | locus YDL134C, strain PPH21, stronger effect = lower value 0.762 | locus YDL192W, strain arf1, stronger effect = lower value 0.688 | locus YDR001C, strain nth1, stronger effect = lower value 0.896 | locus YDR069C, strain doa4, stronger effect = lower value 0.829 | locus YDR101C, strain arx1, stronger effect = lower value 0.742 | locus YDR162C, strain NBP2, stronger effect = lower value 0.69 | locus YDR195W, strain ref2 1.2 [resistant] | locus YDR297W, strain sur2, stronger effect = lower value 0.737 | locus YDR318W, strain mcm21, stronger effect = lower value 0.816 | locus YDR334W, strain swr1, stronger effect = lower value 0.375 | locus YDR335W, strain msn5, stronger effect = lower value 0.802 | locus YDR388W, stronger effect = lower value 0.869 | locus YDR392W, strain spt3, stronger effect = lower value 0.474 | locus YDR502C, strain sam2, stronger effect = lower value 0.696 | locus YEL003W, strain gim4, stronger effect = lower value 0.217 | locus YEL037C, strain rad23, stronger effect = lower value 0.749 | locus YEL061C, strain CIN8 (second series), stronger effect = lower value 0.853 | locus YER015W, strain faa2, stronger effect = lower value 0.478 | locus YER016W, strain bim1, stronger effect = lower value 0.758 | locus YER110C, stronger effect = lower value 0.807 | locus YER155C, strain BEM2 (second series), stronger effect = lower value 0.439 | locus YFR010W, strain ubp6, stronger effect = lower value 0.62 | locus YGL078C, strain dbp3, stronger effect = lower value 0.92 | locus YGL086W, strain mad1, stronger effect = lower value 0.723 | locus YGL173C, strain kem1, stronger effect = lower value 0.692 | locus YGL227W, strain vid30, stronger effect = lower value 0.86 | locus YGL240W, strain doc1, stronger effect = lower value 0.545 | locus YGL248W, strain PDE1, stronger effect = lower value 0.724 | locus YGL253W, strain hxk2, stronger effect = lower value 0.428 | locus YGR078C, strain PAC10, stronger effect = lower value 0.799 | locus YGR135W, strain pre9, stronger effect = lower value 0.815 | locus YGR252W, strain gcn5, stronger effect = lower value 0.634 | locus YHR013C, strain ard1, stronger effect = lower value 0.816 | locus YHR027C, strain rpn1, stronger effect = lower value 0.618 | locus YHR079C, strain IRE1 (second series), stronger effect = lower value 0.885 | locus YHR079C, strain IRE1, stronger effect = lower value 0.67 | locus YHR094C, strain hxt1, stronger effect = lower value 0.913 | locus YHR129C, strain ARP1, stronger effect = lower value 0.865 | locus YHR142W, strain chs7, stronger effect = lower value 0.536 | locus YHR200W, strain rpn10, stronger effect = lower value 0.905 | locus YIL066C, strain RNR3, stronger effect = lower value 0.807 | locus YIL125W, strain kgd1, stronger effect = lower value 0.901 | locus YIR030C, strain dcg1, stronger effect = lower value 0.77 | locus YJL092W, strain hpr5, stronger effect = lower value 0.782 | locus YJL095W, strain BCK1 (second series), stronger effect = lower value 0.791 | locus YJL095W, strain BCK1, stronger effect = lower value 0.606 and 0.709 | locus YJL129C, strain trk1, stronger effect = lower value 0.762 | locus YJL154C, strain vps35, stronger effect = lower value 0.839 | locus YJL164C, strain tpk1, stronger effect = lower value 0.607 | locus YJL166W, strain qcr8, stronger effect = lower value 0.493 | locus YJL187C, strain SWE1 (second series), stronger effect = lower value 0.798 | locus YJR043C, strain POL32, stronger effect = lower value 0.567 | locus YJR066W, strain TOR1, stronger effect = lower value 0.716 | locus YKL009W, strain mrt4, stronger effect = lower value 0.82 | locus YKL160W, strain elf1, stronger effect = lower value 0.7 | locus YKR001C, strain vps1, stronger effect = lower value 0.582 | locus YKR026C, strain gcn3, stronger effect = lower value 0.866 | locus YKR091W, strain srl3, stronger effect = lower value 0.877 | locus YLL001W, strain dnm1, stronger effect = lower value 0.596 | locus YLL026W, stronger effect = lower value 0.65 | locus YLL041C, strain sdh2, stronger effect = lower value 0.801 | locus YLR027C, strain aat2, stronger effect = lower value 0.569 | locus YLR058C, strain SHM2, stronger effect = lower value 0.801 | locus YLR113W, strain HOG1, stronger effect = lower value 0.819 | locus YLR221C, strain rsa3, stronger effect = lower value 0.483 | locus YLR258W, strain gsy2, stronger effect = lower value 0.735 | locus YLR262C, strain YPT6 (second series), stronger effect = lower value 0.826 | locus YLR268W, strain sec22, stronger effect = lower value 0.669 | locus YLR320W, strain mms22, stronger effect = lower value 0.502 | locus YLR330W, strain CHS5, stronger effect = lower value 0.822 | locus YLR342W, strain FKS1, stronger effect = lower value 0.889 | locus YLR370C, strain arc18, stronger effect = lower value 0.766 | locus YLR371W, strain rom2, stronger effect = lower value 0.595 | locus YLR384C, strain iki3, stronger effect = lower value 0.658 | locus YLR418C, strain cdc73, stronger effect = lower value 0.645 | locus YML016C, strain PPZ1, stronger effect = lower value 0.842 | locus YML032C, strain rad52, stronger effect = lower value 0.801 | locus YML120C, strain ndi1, stronger effect = lower value 0.666 | locus YML124C, strain tub3, stronger effect = lower value 0.901 | locus YMR058W, strain fet3, stronger effect = lower value 0.559 | locus YMR129W, stronger effect = lower value 0.798 | locus YMR205C, strain PFK2, stronger effect = lower value 0.732 | locus YMR223W, strain ubp8, stronger effect = lower value 0.735 | locus YMR231W, strain pep5, stronger effect = lower value 0.522 | locus YNL067W, strain RPL9B, stronger effect = lower value 0.779 | locus YNL071W, strain lat1, stronger effect = lower value 0.538 | locus YNL183C, strain NPR1, stronger effect = lower value 0.623 | locus YNL209W, strain ssb2, stronger effect = lower value 0.628 | locus YNL233W, strain BNI4, stronger effect = lower value 0.767 | locus YNL248C, strain rpa49, stronger effect = lower value 0.493 | locus YNL250W, strain rad50, stronger effect = lower value 0.884 | locus YNL271C, strain bni1, stronger effect = lower value 0.887 | locus YNL298W, strain CLA4, stronger effect = lower value 0.906 | locus YNL307C, strain MCK1, stronger effect = lower value 0.575 | locus YNL322C, strain KRE1 (second series), stronger effect = lower value 0.711 | locus YNR049C, strain mso1, stronger effect = lower value 0.908 | locus YNR052C, strain pop2, stronger effect = lower value 0.821 | locus YOL147C, strain pex11, stronger effect = lower value 0.827 | locus YOR001W, strain rrp6, stronger effect = lower value 0.643 | locus YOR069W, strain VPS5, stronger effect = lower value 0.891 | locus YOR070C, strain gyp1, stronger effect = lower value 0.645 | locus YOR083W, strain WHI5, stronger effect = lower value 0.554 | locus YOR106W, strain vam3, stronger effect = lower value 0.359 | locus YOR136W, strain idh2, stronger effect = lower value 0.865 | locus YOR144C, strain elg1, stronger effect = lower value 0.932 | locus YOR184W, strain ser1, stronger effect = lower value 0.679 | locus YOR231W, strain MKK1, stronger effect = lower value 0.684 | locus YOR265W, strain rbl2, stronger effect = lower value 0.756 | locus YOR270C, strain vph1, stronger effect = lower value 0.352 | locus YOR290C, strain snf2, stronger effect = lower value 0.685 | locus YOR316C, strain cot1, stronger effect = lower value 0.921 | locus YPL051W, strain arl3, stronger effect = lower value 0.583 | locus YPL078C, strain atp4, stronger effect = lower value 0.562 | locus YPL106C, strain sse1, stronger effect = lower value 0.808 | locus YPL240C, strain hsp82, stronger effect = lower value 0.752 | locus YPL256C, strain CLN2, stronger effect = lower value 0.822 | locus YPR163C, strain tif3, stronger effect = lower value 0.854 | locus YPR167C, strain met16, stronger effect = lower value 0.904 | strain wtn01, stronger effect = lower value 0.652
